CBX7 inh: CBX7 chromodomain binding inhibitors, primary screen, biochemical, AlphaScreen | Chromobox protein homolog 7 (Homo sapiens), O95931 | AlphaScreen His6-CBX7 / biotin-H3K27me3 peptide binding; stronger effect = lower value | normalised signal (fraction of DMSO) (concentration not given with the values) | 1.1% of 66,000 active | AID 1224903, 2016; in the data active = normalised signal below about 0.5
Target sequence (O95931 whole entry, looked up): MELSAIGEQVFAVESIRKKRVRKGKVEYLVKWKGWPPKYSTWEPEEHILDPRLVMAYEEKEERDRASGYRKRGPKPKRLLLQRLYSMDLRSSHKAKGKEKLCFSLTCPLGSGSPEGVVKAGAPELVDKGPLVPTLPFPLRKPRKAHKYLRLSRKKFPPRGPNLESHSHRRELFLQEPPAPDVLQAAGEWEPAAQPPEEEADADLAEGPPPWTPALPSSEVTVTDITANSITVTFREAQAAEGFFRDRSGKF
Numbers without * were called inactive; ! = a repeat was not active. The full list was thinned out, with hits kept by preference.

SMILES | CBX7 inh
CCC(=O)N1c2ccccc2NC2=C(C(=O)CCC2)C1c1ccc(OC)c(OC)c1 (stereo not given) | 0.997
Cc1ccc(-c2nnc(Nc3cccc(O)c3)c3ccccc23)cc1S(=O)(=O)NC(C)(C)C | 0.402*
O=C(NC1CCCC1)C(c1ccc(Cl)cc1)N1CCCC1 (stereo not given) | 1
CCOC(=O)c1[nH]cnc1C(=O)Nc1ccccn1 | 0.194*
CCOC(=O)N1CCC(Nc2c(N3CCc4ccccc4C3)c(=O)c2=O)CC1 | 0.837
COc1ccccc1NC(=O)c1c(NCc2sccc2C)sc2c1CCC2 | 0.813
CCn1cnc2cc(NCc3ccccc3Cl)ccc21 | 0.843
CCCn1cnc2cc(NCc3ccccc3Cl)ccc21 | 0.845
Cc1cccc(-c2nc(CN3CCCC(C(=O)NCc4ccc(F)cc4)C3)c(C)o2)c1 (stereo not given) | 0.93
CCN(CCCNC(=O)c1cc(-c2cccnc2)nc2ccccc12)c1ccccc1 | 0.976
O=C(Nc1ccc2nn(-c3ccc(Cl)cc3)nc2c1)c1ccncc1 | 0.96
Cc1cc(C)nc(NS(=O)(=O)c2ccc(NC(=O)CCc3ccccc3)cc2)n1 | 1.03
COc1ccc(OC)c(NCC(O)Cn2c3ccccc3c3ccccc32)c1 (stereo not given) | 0.302*
COc1cc(S(=O)(=O)NCCc2c(C)[nH]c3ccc(F)cc23)c(C)cc1C | 0.913
O=C(CSc1nc(Nc2ccc3c(c2)OCO3)c2ccccc2n1)c1ccccc1 | 0.795
CCCCCCCNC(=O)c1c[nH]c2ccc(S(=O)(=O)N(C)c3ccc(C(C)C)cc3)cc2c1=O | 1.18
NC(=O)C1CCN(C(=O)CN2C(=O)COc3ccc(S(=O)(=O)N4CCCC4)cc32)CC1 | 0.878
CCCn1cnc2cc(NCc3ccc(OCC)cc3)ccc21 | 0.445*
NC(=O)c1nnn(-c2nonc2N)c1CSc1nc2ccccc2o1 | 0.734
Cc1ccc(Nc2nc(-c3c(C)nc4cc(C)ccn34)cs2)c(C)c1 | 0.416*!
Cc1c(C(=O)NCc2ccc(F)cc2)oc2ccc(S(=O)(=O)N3CCCCCC3)cc12 | 0.88
CC(=O)Nc1ccc(Nc2nc(-c3c(C)nc4ccccn34)cs2)cc1 | 0.953
CCOc1ccc2nc(N3CCCC(C(=O)NCc4ccccc4)C3)sc2c1 (stereo not given) | 1.12
O=C(O)c1ccccc1OCC(O)Cn1cnc2ccccc21 (stereo not given) | 0.999
O=C(CN1CCCCC1)Nc1c2c(nc3c1CCC3)CCCC2 | 0.446*
SMILES | CBX7 inh
Cc1ccc(C(=O)c2oc3ccccc3c2NC(=O)COc2cccc(C)c2)cc1 | 1.04
Cc1ccc(-c2noc(CN(C(=O)COc3ccc(C)cc3Br)C(C)C)n2)cc1 | 0.947
CCc1ccc(NC(=O)c2cc3c(n(-c4ccc(C)cc4)c2=O)CC(C)(C)CC3=O)cc1 | 1.03
O=C(Nc1c(C(=O)c2ccc(Cl)cc2)oc2ccccc12)c1ccc(F)cc1 | 1.12
CN(C)S(=O)(=O)c1ccc(C(=O)Nc2nnc(-c3cccs3)o2)cc1 | 0.216*
CC(=O)N1CCC(N(C(=O)Nc2ccc(C)c(C)c2)C2CCCCCC2)CC1 | 1.11
COCCn1c(=O)[nH]c2cc(C(=O)NCCCN3CCOCC3)ccc2c1=O | 0.973
COc1ccc(Cl)cc1-n1cc(-c2ccccc2)nc1SCC(=O)Nc1ccc(F)cc1 | 0.712
Cc1ccc(C(=O)c2oc3ccccc3c2NC(=O)c2ccc(F)cc2)cc1 | 1.15
CCOc1cccc(C(=O)Nc2nnc(-c3ccc4c(c3)OCO4)s2)c1 | 1.1
COC(=O)c1c[nH]n2c(NC3CCCCC3)c(-c3ccc(OCCC(C)C)c(OC)c3)nc12 | 0.369*
CC1CCN(S(=O)(=O)c2ccc3nc[nH]c(=O)c3c2)CC1 | 1.03
Fc1ccc(-c2[nH]c(-c3cccs3)nc2-c2ccccc2)cc1 | 0.89
Cc1ccn2c(Nc3ccc(F)cc3)c(-c3ccccn3)nc2c1 | 0*
Cc1ccc(C(=O)Nc2c3c(nn2-c2ccc(F)cc2)CSC3)cc1 | 1.05
COc1ccc(CN(C)CCc2ccccn2)cc1 | 0.685
COc1ccccc1-n1cnc2cc(Nc3nnc(C)c4ccccc34)ccc21 | 1.02
CC(C)(C)c1ccc2c(c1)N(CC(=O)NCCc1ccccc1)C(=O)CO2 | 0.407*
COc1ccccc1C(=O)Nc1c2c(nc3c1CCC3)CCCC2 | 0.948
CCCc1cc(=O)[nH]c(Nc2nc(-c3ccccc3)c3cc(Cl)ccc3n2)n1 | 0.826
CCCCN(CCCC)S(=O)(=O)c1ccc(C(=O)Nc2nnc(C3CC3)o2)cc1 | 0.0448*
CCc1nnc(NC(=O)c2ccc(S(=O)(=O)N(C)C)cc2)o1 | 0.0418*
CC(C)(C)c1ccc2c(c1)N(CC(=O)NCc1ccc3c(c1)OCO3)C(=O)CO2 | 1.13
Cn1cnc2cc(NCc3ccc(Br)cc3)ccc21 | 0.912
CC1CN(S(=O)(=O)c2ccc(C(=O)Nc3nc(-c4ccncc4)cs3)cc2)CC(C)O1 (stereo not given) | 0.991
SMILES | CBX7 inh
COc1ccc(-c2nc(CS(=O)(=O)CC(=O)NC3CC3)c(C)o2)cc1 | 0.979
Cc1ccc(Nc2cc(C)nc3nnnn23)c(C)c1 | 1
Nc1n[nH]c(CC(=O)N(Cc2ccccc2)C2(C(=O)Nc3ccccc3)CCCCC2)n1 | 0.697
Cc1ccc(-n2cc(-c3ccccc3)c3c(NCc4ccccn4)ncnc32)cc1 | 0.668
CCOc1ccc(CNc2ccc3c(c2)ncn3CC)cc1 | 0.862
COc1ccc(Nc2nc(-c3ccccc3F)nc3ccccc23)c(OC)c1 | 1.42
CN(c1ccccc1)S(=O)(=O)c1ccc(C(=O)Nc2nc(-c3ccc(Cl)cc3)cs2)cc1 | 0.885
Cc1nc(C)c(-c2csc(Nc3cccc(C(=O)O)c3)n2)s1 | 1.08
OC(COc1ccc(Br)cc1)Cn1cnc2ccccc21 (stereo not given) | 0.587
CCC1CCCCN1C(=O)CS(=O)(=O)Cc1nc(-c2ccc(C)cc2)oc1C (stereo not given) | 0.859
Cc1onc(-c2ccccc2)c1C(=O)Nc1ccc(S(=O)(=O)Nc2nccs2)cc1 | 0.921
CCN1CCN(c2cc(C)c3cc(NC(=O)CCC(=O)NCCCN4CCOCC4)ccc3n2)CC1 | 1.01
O=C1C2=C(Nc3ccccc3SC2c2ccco2)c2ccccc21 (stereo not given) | 0.39*
CCC1=Nc2cc(C(=O)NCCc3ccc(C)cc3)ccc2Sc2ccc(Cl)cc21 | 0.854
Cc1ccc2c(c1C)NC(=O)CC2c1ccccc1F (stereo not given) | 1.01
COc1ccc(C2CC(=O)Nc3cc(OC)c(OC)cc32)cc1Cl (stereo not given) | 0.874
c1ccc(Cc2nc(NCc3cccnc3)c3c4c(sc3n2)CCCC4)cc1 | 0.893
O=C(CCc1cn(Cc2ccccc2)c2ccccc12)NCCc1ccc(Cl)cc1 | 0.938
O=C(NC1CCCC1)c1cc(-c2ccncc2)nc2ccc(S(=O)(=O)N3CCOCC3)cc12 | 1.09
COc1cccc(Nc2nc(-c3ccccc3F)nc3ccccc23)c1 | 0.331*
COc1ccccc1-n1cnc2cc(NCc3ccc(C(C)C)cc3)ccc21 | 0.203*
COc1ccccc1-n1cnc2cc(NCc3ccc(N(C)C)cc3)ccc21 | 0.241*
O=C(CSc1nnc(-c2cccnc2)o1)Nc1ccc(Br)cc1 | 1.02
CCc1ccc(CNC(=O)CCc2cn(Cc3ccccc3)c3ccccc23)cc1 | 0.972
O=C(NCCN1CCCCCC1)c1cc2c(s1)-c1ccccc1OC2 | 1.89
CCOC(=O)N1CCc2c(sc(NCc3cccc(F)c3)c2C(=O)Nc2cc(Cl)ccc2OC)C1 | 0.92

Screening data: PubChem, Bradner/Qi Labs at DFCI
